GLS inhibitor – glutaminase GLS (human) inhibition; O94925; GLS enzymatic activity, qHTS titration; Potency, µM (titrated, usually from 45.5 µM), actives largely listed as inhibitors; hit rate 0.21% among 410,000
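Glutamate formation by hKGA was monitored fluorometrically using coupled glutamate oxidase, HRP and Amplex Red. Substrate was added as 1 mM L-glutamine solution; incubation was 30 min at RT after an initial read.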
BAZ2B inh – inhibitors of human BAZ2B bromodomain. Q9UIF8. AlphaScreen BAZ2B-H3K14Ac peptide displacement. Potency, µM (series often up to 114 µM), most hits filed as inhibitors. hit rate 4.4% among 360,000; also: nearly all actives have a fitted effect of over 60% in size
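In this displacement format the biotinylated H3(5-23) peptide acetylated at Lys14 serves as ligand at 50 nM, with BAZ2B at 50 nM in PBS pH 7.4 containing 0.01% Tween-20. Donor and acceptor beads are 10 ug/mL final.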
HP1b binding inh – blocks HP1-beta chromodomain binding to methylated histone tails. P83916. AlphaScreen HP1-beta / biotin-H3K9me3 peptide binding. Potency, µM (doses to about 114 µM), most hits filed as inhibitors. hit rate 0.56% among 390,000. AID 540317; also: nearly all actives have a fitted effect of over 70% in size
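AlphaScreen: HP1-beta (50 nM) preformed 30 min with biotin-H3(1-18)K9me3 peptide (50 nM) in PBS pH 7.4, 0.01% Tween-20. Compound added for 30 min at RT, then streptavidin donor/nickel chelate acceptor beads (10 ug/mL) for 30 min.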
JMJD2A Tudor – inhibitors of human JMJD2A Tudor domain; O75164; AlphaScreen JMJD2A-Tudor / H3K4me3 peptide binding; Potency, µM (top dose mostly 114 µM), actives largely listed as inhibitors; hit rate 4.4% among 390,000; AID 504339; also: nearly all actives have a fitted effect of over 50% in size
G9a block – blocks human histone lysine methyltransferase G9a. G9a H3K9 monomethylation, AlphaScreen, 2 h. Potency, µM (titrated, usually from 102 µM), most hits filed as inhibitors. hit rate 8.8% among 350,000. AID 504332; also: nearly all actives have a fitted effect of over 75% in size
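Using a bead-based AlphaScreen, monomethylated H3K9 product from 2 h room-temperature reactions (G9a 20 nM, peptide 500 nM, SAM 20 uM) was detected with 0.5 ug/mL rabbit anti-H3K9me1 antibody.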
Each line names hits and unclear results; the compound was inactive in the other large screens; ! = not confirmed by another sample. Rows were chosen to be rich in hits. Some 10% of all compounds tested hit in one or more screens of this group. Calls follow the shape of the dose curve; as a rule, active = well fitted curve in the direction sought with a large enough effect; inconclusive = small, poorly fitted or top-dose-only effect, or another doubt; inactive = no such curve, though single readings can be large; an effect the other way counts as inactive or inconclusive.

CCc1cccc(C)c1NC(=O)c1cccc(C(=O)Nc2c(C)cccc2CC)c1	none
CC(C)N1CCc2c(sc(NC(=O)c3cc4cc([N+](=O)[O-])ccc4s3)c2C(N)=O)C1	BAZ2B inh 40µM, HP1b binding inh inconclusive, JMJD2A Tudor inconclusive, G9a block 40µM
Cc1cc(C)nc(SCC(=O)NC2CCCC2)n1	none
COc1ccc(-c2onc(C)c2C)cc1S(=O)(=O)Nc1cccc(C#N)c1	none
CC(C)C(=O)N1CCC1(C)C(=O)Nc1ccc2[nH]ccc2c1 (stereo not given)	none (no result: BAZ2B inh, HP1b binding inh, JMJD2A Tudor, G9a block)
CCCCN(CCCC)S(=O)(=O)c1ccc(N2CCCC2=O)c([N+](=O)[O-])c1	GLS inhibitor inconclusive, JMJD2A Tudor 32µM (no result: BAZ2B inh, G9a block)
COc1cc(/C=C/C(=O)O[C@H]2CC[C@]34C[C@]35CC[C@]3(C)[C@@H]([C@H](C)CCC=C(C)C)CC[C@@]3(C)C5CCC4C2(C)C)ccc1O (stereo not given in full)	none (no result: BAZ2B inh, HP1b binding inh, JMJD2A Tudor, G9a block)
COc1cccc(-c2ccc3c(N)c(C(=O)NCc4ccc(Cl)cc4)sc3n2)c1	none
O=C(N/N=C/c1ccc2ncccc2c1)c1cccc([N+](=O)[O-])c1	JMJD2A Tudor inconclusive, G9a block 79µM
Nc1cc2c(cc1C(=O)c1ccc(Cl)cc1)OCCO2	BAZ2B inh 35µM, JMJD2A Tudor 50µM, G9a block 45µM
CCN(CC)S(=O)(=O)c1ccc(OC)c(NC(=O)Cc2cccs2)c1	BAZ2B inh 50µM, HP1b binding inh inconclusive, JMJD2A Tudor 50µM, G9a block inconclusive
c1ccc(Cn2nnnc2C(c2ccccc2)N2CCN(c3nc4ccccc4s3)CC2)cc1 (stereo not given)	none (no result: BAZ2B inh)
O=C(NC(=S)NCCc1ccccn1)c1ccco1	none
O=C(C1=C(O)C(=O)N(CCN2CCOCC2)C1c1ccc(F)cc1)c1cccs1 (stereo not given)	G9a block 70.8µM
CC(=O)Nc1nc(N)n(-c2ccccc2)n1	BAZ2B inh inconclusive
CC12CCC(C(=O)OC3CCCCC3)(OC1=O)C2(C)C (stereo not given)	none
CC(C)(C)c1cc(=O)n2[nH]c(N)nc2n1	BAZ2B inh 56µM, JMJD2A Tudor inconclusive (no result: G9a block)
Cc1[nH]c(=O)[nH]c(=O)c1NC(=O)c1sc2nc3c(C)cccc3cc2c1N	G9a block 10µM
Cc1cc(N2CCN(C)CC2)nc2ccc(NC(=S)N3CCN(c4ccccn4)CC3)cc12	BAZ2B inh inconclusive, JMJD2A Tudor inconclusive, G9a block 50µM
O=C(NCCc1c[nH]c2ccccc12)c1ccc2nc[nH]c2c1	BAZ2B inh 50.1µM
O=C(O)c1ccccc1C=NN=C1c2ccccc2-c2ccccc21	HP1b binding inh inconclusive, JMJD2A Tudor inconclusive (no result: BAZ2B inh, G9a block)
COc1ccc(OCC(=O)NNC(=O)c2cccnc2)cc1	BAZ2B inh inconclusive
CC(=O)N1CCCc2cc(S(=O)(=O)NC(C(=O)NC(C)c3ccccc3)C(C)C)ccc21 (stereo not given)	none (no result: GLS inhibitor)
COc1ccc(-n2cc(C(=O)O)c(=O)cc2C)cc1	GLS inhibitor inconclusive, BAZ2B inh inconclusive, JMJD2A Tudor inconclusive, G9a block 44.7µM
Cc1cc(-c2onc3ccc(Cl)cc23)ccc1O	G9a block 39.8µM
Nc1cc2nc[nH]c2cc1N	BAZ2B inh 28.2µM, JMJD2A Tudor 50.1µM, G9a block 17.8µM
COc1ccc(C(=O)O)nc1C	JMJD2A Tudor 5.62µM
C[C@H](Cc1ccc(O)c(O)c1)[C@@H](C)Cc1ccc(O)c(O)c1	G9a block 0.794µM (no result: GLS inhibitor, BAZ2B inh, HP1b binding inh, JMJD2A Tudor)
COc1ccc(-c2cc(-c3n[nH]c(=S)n3-c3ccccc3Cl)[nH]n2)cc1	G9a block 7.94µM
CC1CC(C)(C)NC(=S)N1CCC(=O)N1CCc2ccccc21 (stereo not given)	G9a block 45µM
Oc1ccc(Br)cc1C=Nc1ccc(Cl)cc1	none (no result: BAZ2B inh)
CCOc1ccc(CN(C)CC(=O)Nc2ccc3c(c2)CCC3)cc1OC	none
Cc1ccc(C(=O)Nc2ccc(N3CCCC3)cc2)c(C)c1	BAZ2B inh inconclusive, HP1b binding inh inconclusive, JMJD2A Tudor 50µM (no result: G9a block)
Cc1ccc(-n2c3nc(=O)[nH]c(=O)c-3cc3c(C)nn(-c4ccccc4)c32)cc1Cl	none (no result: BAZ2B inh)
